The source of these data is PubChem BioAssay (NCATS).

A short description of experiment [1]: AP1 Signaling Pathway (AID 357; active means well fitted curve in either direction with a large enough effect, not every such curve was filed as active;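 further: ME-180 reporter cells stimulated with EGF at its EC50 level; on the % scale 0 is the no-effect control and ±100 the full control effect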). Particulars: ME-180 AP-1-bla reporter, EGF-induced, beta-lactamase ratio, 5 h; at 7.69 µM (top of the series) unless noted. The procedure, abridged:
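In this screen, ME-180 cells in Opti-MEM with 0.5% dialyzed FBS received EC50 EGF and compound titrations for 5 h. AP-1 reporter beta-lactamase was detected via CCF4 ratio, giving AC50 for positive and negative modulators.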

For experiment [2], the target named is Cytochrome P450 1A2 (Homo sapiens) (UniProt P05177). The experiment can be described thus: p450-cyp1a2 (AID 410; calls by dose curve;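 further: -100% = full effect of reference inhibitor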). The procedure, abridged:
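Luminescent demethylation readout: Luciferin-ME (100uM, equal to Km) turned over by 20nM CYP1A2 for 60 min at room temperature after NADPH regeneration addition, following 10 min compound preincubation. Normalization used 57 uM furafylline as full inhibition.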

A short description of experiment [3]: NFAT Signaling Pathway (AID 444; active means well fitted curve in either direction with a large enough effect, not every such curve was filed as active;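 further: carbachol stimulus at about its EC50 of 1 µM final; on the % scale 0 is the no-effect control and ±100 the full control effect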). Particulars: Jurkat NFAT-bla M1, carbachol, beta-lactamase ratio, 5 h; at 7.69 µM (top of the series) unless noted. The procedure, abridged:
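Read-out: CCF4 FRET ratio (460 nm/530 nm) after 1 h RT dye loading, used for %activity and AC50 from titration series. Cells: Jurkat NFAT-β-lactamase/M1 line, treated with compound plus 1 uM carbachol for 5 h, 37 °C.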

The nature of experiment [4]: Stat Signaling Pathway (AID 446; active means well fitted curve in either direction with a large enough effect, not every such curve was filed as active;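 further: ME-180 cervical cancer cells given 40 pM IL-6 alongside compound; SIE-controlled beta-lactamase reporter measured as 460/530 nm FRET emission ratio; on the % scale 0 is the no-effect control and ±100 the full control effect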). As to conditions: ME-180 (cervical carcinoma) SIE beta-lactamase reporter, IL-6 stimulated, 5 h; at 7.69 µM (top of the series) unless noted. Summed up:
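Emission at 460 and 530 nm (excitation 405 nm) reports SIE-controlled beta-lactamase in ME-180 cells. Cells received compound with 40 pM IL-6 for 5 hrs at 37 C; data scaled between 300 pM IL-6 and 125 nM JAK-inhibitor controls.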

In experiment [5] the target is Glucocorticoid receptor (Homo sapiens) (UniProt P04150). Description: GR-GFP Redistribution (AID 450;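 active means compounds whose dose series gives a full or clear partial fitted curve of increased nuclear translocation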; further: potency means the concentration at half of the fitted maximal effect). As to conditions: U2OS GR-GFP nuclear translocation, laser cytometry, 2 h.
Sequence of Glucocorticoid receptor (Homo sapiens) (P04150 whole entry, looked up): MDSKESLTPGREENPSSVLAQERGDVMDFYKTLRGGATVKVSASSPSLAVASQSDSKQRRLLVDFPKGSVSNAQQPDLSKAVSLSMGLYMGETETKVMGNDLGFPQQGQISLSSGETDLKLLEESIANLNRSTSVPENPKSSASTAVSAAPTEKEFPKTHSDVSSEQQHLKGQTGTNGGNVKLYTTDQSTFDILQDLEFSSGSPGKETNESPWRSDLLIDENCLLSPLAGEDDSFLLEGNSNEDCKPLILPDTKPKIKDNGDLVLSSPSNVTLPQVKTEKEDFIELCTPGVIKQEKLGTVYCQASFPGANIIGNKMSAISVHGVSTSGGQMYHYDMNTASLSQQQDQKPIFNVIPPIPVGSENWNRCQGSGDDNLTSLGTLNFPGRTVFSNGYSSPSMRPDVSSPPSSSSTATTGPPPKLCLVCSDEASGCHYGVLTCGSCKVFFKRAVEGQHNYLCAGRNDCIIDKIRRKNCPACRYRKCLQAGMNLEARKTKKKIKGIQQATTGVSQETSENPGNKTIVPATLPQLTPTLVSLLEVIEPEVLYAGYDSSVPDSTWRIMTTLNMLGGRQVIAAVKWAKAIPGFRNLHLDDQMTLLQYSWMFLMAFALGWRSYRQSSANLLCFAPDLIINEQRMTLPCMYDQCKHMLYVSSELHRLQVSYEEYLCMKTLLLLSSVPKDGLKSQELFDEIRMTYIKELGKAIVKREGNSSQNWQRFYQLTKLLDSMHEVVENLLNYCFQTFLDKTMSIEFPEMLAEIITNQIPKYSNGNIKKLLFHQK
The target is the same in experiment [6]. Description: GR-EFC Redistribution (AID 451; calls by dose curve; further: potency means the concentration at half of the fitted maximal effect). Particulars: CHO-K1 GR-EFC translocation, beta-gal luminescence, 2 h. The procedure, abridged:
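Translocation of GR-ED fusion to nuclear EA restores b-gal, read by luminescence after 1 h room-temperature detection. Engineered CHO-K1 biosensor cells, 1,000/well, exposed 2 h at 37 C to titrations up to 46 uM final.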

In experiment [7] the target is Mitogen-activated protein kinase 10 (Mus musculus) (UniProt Q61831). Description: JNK3 AlphaScreen Assay (AID 530; active means well fitted curve in either direction with a large enough effect, not every such curve was filed as active;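 further: kinase came from lysate of stimulated human HepG2 cells; signal reports phosphorylation of biotinylated GST-cJun 1-79 at Ser73 with 10 µM ATP; on the % scale 0 is the no-effect control and ±100 the full control effect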). The procedure, abridged:
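qHTS titrations with 15 min compound pre-incubation before adding ATP (10 uM final). Read-out: AlphaScreen of Ser73-phosphorylated biotin-GST-cJun using HepG2 lysate JNK3 activated by IL-1β and TNFα.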
For orientation: Bead proximity is the source of the signal in Alpha formats.

Experiment [8] deals with 3',5'-cyclic-AMP phosphodiesterase 4B (Homo sapiens) (UniProt Q07343). The experiment can be described thus: qHTS Assay for Inhibitors of PDE-IV (AID 607; active means well fitted activation curve with a large enough effect in the main read-out, with a control signal flat, not every such curve was filed as active; further: % of control where 0% means no effect). Summed up:
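The readout is membrane depolarisation from a cAMP-sensing CNG channel, detected with a potential dye at ex 535/em 590. Cells were HEK293-derived (endogenous PDE-IV) at 1000 cells/well, titrated up to 22.9 uM final.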
(Quantitative high-throughput screening tests each substance at several concentrations.)

Experiment [9] concerns the target Guanine nucleotide-binding protein G(i) subunit alpha-1 (Homo sapiens) (UniProt P63096). Description: qHTS Assay for Inhibitors of RGS12 GoLoco Motif Activity (Green Fluorophore) (AID 879).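 Further: 0% = labeled peptide with Gαi1 and full inhibition = labeled peptide alone without protein; negative values mean loss of peptide binding seen as reduced polarization.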 The procedure, abridged: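 A drop in FITC polarization marked displacement of the FITC-tagged RGS12 GoLoco peptide (10 nM) from Gαi1 (50 nM). Compounds were incubated 10 min at room temperature in Tris pH 7.5 buffer containing 150 mM NaCl, 0.1 mM GDP and 0.05% NP40; unlabeled peptide titration served as control.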

Experiment [10] has as its target Cytochrome P450 2D6 (Homo sapiens) (UniProt P10635). The experiment can be described thus: qHTS Assay for Inhibitors and Substrates of Cytochrome P450 2D6 (AID 891). Further: potency means the concentration at half of the fitted maximal effect; nearly all actives have a fitted effect of over 60% in size. The procedure, abridged: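 Luminescent read-out of luciferin formed by 5 nM human CYP2D6 demethylating 30 uM Luciferin-ME EGE (Km level) over 60 min at room temperature after NADPH regeneration addition. Data normalized to full inhibition by 1.43 uM quinidine.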

The nature of experiment [11]: qHTS Assay for Identification of Small Molecule Agonists for Thrombopoietin (TPO) Signaling Pathway (AID 917). Further: on the % scale 0 is the no-effect control and ±100 the full control effect. Summed up:
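Human TPO receptor–transfected Ba/F3 cells (murine, IL-3-dependent) in IL-3-deficient medium; compounds plus TPO at EC50, 26 pM final; 24 hrs, 37 C; GpIIb-luciferase luminescence after 10 min RT detection.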

Experiment [12] deals with Muscarinic acetylcholine receptor M1 (Rattus norvegicus) (UniProt P08482). The experiment can be described thus: qHTS Assay for Antagonists of Acetylcholine Muscarinic M1 Receptor: Kinetic Measurement of Intracellular Calcium Response (AID 943).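 Further: Fluo-4 calcium signal as peak divided by basal fluorescence over 4 min; nearly all actives have a fitted effect of over 75% in size.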 The procedure, abridged:
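Antagonism measured as reduction of carbachol-evoked (EC80, 100 nM final) calcium flux in rat M1-CHO cells after 10 min compound exposure. Fluo-4 signal read kinetically; ratio of maximal to basal fluorescence.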

For experiment [13], the target named is Pyruvate kinase (Leishmania mexicana) (UniProt Q27686). The experiment can be described thus: qHTS Validation Assay for Inhibitors of Leishmania Mexicana Pyruvate Kinase (AID 945).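 Further: 0% = DMSO only neutral control wells.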 The procedure, abridged: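 An endpoint luciferase assay: 0.2 nM LmPYK E451W turns over 0.5 mM PEP with 0.1 mM ADP for 1 h at room temperature, pH 7.2, before PKLight addition. Values are normalized to DMSO-only wells.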
Sequence of Pyruvate kinase (Leishmania mexicana) (Q27686 2-499 E452W): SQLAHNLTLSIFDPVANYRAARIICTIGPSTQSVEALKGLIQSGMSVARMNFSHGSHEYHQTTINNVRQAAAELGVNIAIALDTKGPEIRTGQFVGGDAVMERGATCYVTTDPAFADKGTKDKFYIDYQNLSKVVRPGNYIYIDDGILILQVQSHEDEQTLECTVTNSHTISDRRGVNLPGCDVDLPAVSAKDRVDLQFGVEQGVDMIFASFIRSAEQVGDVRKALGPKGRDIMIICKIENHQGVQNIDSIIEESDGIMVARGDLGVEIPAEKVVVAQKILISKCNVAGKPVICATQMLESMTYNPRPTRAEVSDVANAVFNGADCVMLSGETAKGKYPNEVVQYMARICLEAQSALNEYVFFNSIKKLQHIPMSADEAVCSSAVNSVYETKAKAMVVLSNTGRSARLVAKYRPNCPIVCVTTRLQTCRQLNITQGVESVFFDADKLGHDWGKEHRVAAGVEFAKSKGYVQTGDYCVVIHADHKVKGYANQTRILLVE

For experiment [14], the target named is Pyruvate kinase PKM (Homo sapiens) (UniProt P14618). Description: qHTS Assay for Activators of Human Muscle Pyruvate Kinase (AID 954; active means well fitted curve in the direction sought with a large enough effect, not every such curve was filed as active;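 further: 0% = uninhibited enzyme and -100% = no enzyme or full thiadiazolimine inhibition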). The procedure, abridged: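 PKM2, human, >95% pure, 0.1 nM; PEP 0.5 mM (Km), ADP 0.1 mM; 50 mM imidazole pH 7.2, 50 mM KCl, 0.01% Tween 20, 0.05% BSA; 1 h RT; luciferase luminescence readout.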
Sequence of Pyruvate kinase PKM (Homo sapiens) (P14618 whole entry, looked up): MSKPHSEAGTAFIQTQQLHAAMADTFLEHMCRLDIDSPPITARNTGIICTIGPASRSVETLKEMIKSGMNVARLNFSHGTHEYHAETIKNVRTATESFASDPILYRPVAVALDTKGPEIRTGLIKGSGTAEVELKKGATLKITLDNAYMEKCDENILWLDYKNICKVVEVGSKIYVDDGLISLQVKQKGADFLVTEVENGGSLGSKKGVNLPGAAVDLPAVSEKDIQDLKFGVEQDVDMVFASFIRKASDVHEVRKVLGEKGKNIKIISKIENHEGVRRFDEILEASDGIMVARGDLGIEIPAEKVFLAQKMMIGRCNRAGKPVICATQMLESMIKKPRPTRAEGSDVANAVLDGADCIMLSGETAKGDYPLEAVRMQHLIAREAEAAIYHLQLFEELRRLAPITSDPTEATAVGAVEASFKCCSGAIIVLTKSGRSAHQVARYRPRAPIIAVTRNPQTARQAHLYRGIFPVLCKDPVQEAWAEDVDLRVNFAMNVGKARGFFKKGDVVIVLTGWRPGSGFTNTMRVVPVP
Experiment [15] concerns the target Alpha-galactosidase A (Homo sapiens) (UniProt P06280). The experiment can be described thus: Counterscreen for Glucocerebrosidase Inhibitors: qHTS Assay for Human alpha-Galactosidase at pH 4.5 (AID 992). Further: 0% is about no effect. Summed up:
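Fluorogenic 4-MU alpha-D-galactoside (80 uM) hydrolysis, 2 nM enzyme, pH 4.5 citrate buffer + 0.005% Tween-20; 20 min RT; NaOH/glycine pH 10 stop; Ex365/Em440. Compounds titrated 0.7 nM–77 uM; Hill-equation AC50.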

The target of experiment [16] is alpha-glucosidase (Oryza sativa, rice) (UniProt Q653V4). The experiment can be described thus: Counterscreen for Glucocerebrosidase Inhibitors: qHTS Assay for Rice alpha-Glucosidase at pH 5.0 (AID 997).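 Further: 0% = full activity with enzyme and -100% = basal without enzyme.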 Summed up:
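Endpoint fluorogenic assay at pH 5.0: compounds (0.7 nM to 77 uM) titrated against 4 nM rice enzyme and 400 uM 4-MU-alpha-glucoside for 20 min at room temperature; NaOH/glycine stop, read ex 365/em 440 nm, Hill-fitted AC50.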
On the technique in general: Counterscreens check selectivity or assay interference.

Experiment [17] has as its target Alpha-galactosidase (Coffea arabica) (UniProt Q42656). The experiment can be described thus: Counterscreen for Glucocerebrosidase Inhibitors: qHTS Assay for Coffee Bean alpha-Galactosidase at pH 5.9 (AID 998).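 Further: plate controls were uninhibited enzyme for no effect and no-enzyme basal signal for full effect.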 Summed up: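 Fluorogenic 4-MU substrate hydrolysis, 80 uM substrate and 2 nM coffee bean alpha-galactosidase, pH 5.9 citrate buffer, 20 min at room temperature, then NaOH/glycine stop. Titration 0.7 nM–77 uM, normalized to no-enzyme and enzyme controls, AC50 via Hill equation.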

Experiment [18] has as its target Muscarinic acetylcholine receptor M1 (Rattus norvegicus) (UniProt P08482). The experiment can be described thus: qHTS Assay for Antagonists of Acetylcholine Muscarinic M1 Receptor: Measurement of IP-One Response (AID 944). Further: nearly all actives have a fitted effect of over 75% in size. The procedure, abridged:
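IP1 accumulation measured via TR-FRET between d2-IP1 and Eu-cryptate anti-IP1 antibody after carbachol (200 nM, EC80) stimulation for 30 min; rat M1-transfected CHO cells received compound 10 min before agonist.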

Values without a mark were called inactive. Results filed as inconclusive are left out. Activity calls are given as the source filed them. Unless noted, the call rests on the fitted dose curve; in most records, active means well fitted curve in the direction sought with a large enough effect; inconclusive means small, poorly fitted or top-dose-only effect, or another doubt; inactive means no such curve, though single readings can be large; an effect the other way counts as inactive or inconclusive. Some results are limits rather than exact numbers.

Sequence of Guanine nucleotide-binding protein G(i) subunit alpha-1 (Homo sapiens) (P63096 whole entry, looked up): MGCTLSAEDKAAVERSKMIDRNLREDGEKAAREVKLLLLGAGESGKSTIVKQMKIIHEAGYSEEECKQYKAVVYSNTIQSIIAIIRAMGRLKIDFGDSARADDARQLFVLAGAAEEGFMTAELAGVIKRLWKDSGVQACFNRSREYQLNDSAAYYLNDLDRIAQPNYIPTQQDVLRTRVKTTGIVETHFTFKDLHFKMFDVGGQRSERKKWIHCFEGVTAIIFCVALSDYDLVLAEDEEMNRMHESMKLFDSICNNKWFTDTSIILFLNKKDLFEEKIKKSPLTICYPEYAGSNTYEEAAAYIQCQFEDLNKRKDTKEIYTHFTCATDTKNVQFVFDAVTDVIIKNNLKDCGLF
Sequence of 3',5'-cyclic-AMP phosphodiesterase 4B (Homo sapiens) (Q07343 whole entry, looked up): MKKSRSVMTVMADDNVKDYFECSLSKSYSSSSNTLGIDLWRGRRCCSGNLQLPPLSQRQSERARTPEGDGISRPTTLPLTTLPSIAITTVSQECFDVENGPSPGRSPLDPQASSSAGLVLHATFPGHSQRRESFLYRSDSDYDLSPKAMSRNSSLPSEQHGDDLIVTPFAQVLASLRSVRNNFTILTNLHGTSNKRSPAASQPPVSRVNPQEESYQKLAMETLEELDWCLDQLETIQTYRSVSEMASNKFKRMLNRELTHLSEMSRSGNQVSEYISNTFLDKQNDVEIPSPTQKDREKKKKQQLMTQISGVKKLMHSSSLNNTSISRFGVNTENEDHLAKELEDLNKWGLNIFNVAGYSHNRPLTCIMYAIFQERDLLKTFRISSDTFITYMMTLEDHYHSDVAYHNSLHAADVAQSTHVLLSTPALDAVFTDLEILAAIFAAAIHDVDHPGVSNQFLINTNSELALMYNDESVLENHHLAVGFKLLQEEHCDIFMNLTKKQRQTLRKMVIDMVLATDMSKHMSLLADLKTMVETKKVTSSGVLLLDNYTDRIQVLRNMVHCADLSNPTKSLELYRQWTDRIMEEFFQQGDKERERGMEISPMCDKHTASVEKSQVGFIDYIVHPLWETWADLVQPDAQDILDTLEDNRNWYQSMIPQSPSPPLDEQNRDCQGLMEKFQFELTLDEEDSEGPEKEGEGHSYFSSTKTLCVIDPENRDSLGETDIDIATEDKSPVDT
Sequence of Alpha-galactosidase (Coffea arabica) (Q42656 whole entry, looked up): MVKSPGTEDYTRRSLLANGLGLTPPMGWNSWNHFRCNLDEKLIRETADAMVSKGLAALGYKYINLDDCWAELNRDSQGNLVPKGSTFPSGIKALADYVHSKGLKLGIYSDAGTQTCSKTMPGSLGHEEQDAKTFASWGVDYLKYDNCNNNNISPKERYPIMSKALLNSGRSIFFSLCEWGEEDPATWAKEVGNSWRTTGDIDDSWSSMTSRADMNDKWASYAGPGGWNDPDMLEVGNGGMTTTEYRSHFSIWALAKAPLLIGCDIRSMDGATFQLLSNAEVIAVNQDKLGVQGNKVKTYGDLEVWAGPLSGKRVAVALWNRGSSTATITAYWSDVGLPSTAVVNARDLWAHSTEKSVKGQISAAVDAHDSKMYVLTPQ
Sequence of Cytochrome P450 1A2 (Homo sapiens) (P05177 whole entry, looked up): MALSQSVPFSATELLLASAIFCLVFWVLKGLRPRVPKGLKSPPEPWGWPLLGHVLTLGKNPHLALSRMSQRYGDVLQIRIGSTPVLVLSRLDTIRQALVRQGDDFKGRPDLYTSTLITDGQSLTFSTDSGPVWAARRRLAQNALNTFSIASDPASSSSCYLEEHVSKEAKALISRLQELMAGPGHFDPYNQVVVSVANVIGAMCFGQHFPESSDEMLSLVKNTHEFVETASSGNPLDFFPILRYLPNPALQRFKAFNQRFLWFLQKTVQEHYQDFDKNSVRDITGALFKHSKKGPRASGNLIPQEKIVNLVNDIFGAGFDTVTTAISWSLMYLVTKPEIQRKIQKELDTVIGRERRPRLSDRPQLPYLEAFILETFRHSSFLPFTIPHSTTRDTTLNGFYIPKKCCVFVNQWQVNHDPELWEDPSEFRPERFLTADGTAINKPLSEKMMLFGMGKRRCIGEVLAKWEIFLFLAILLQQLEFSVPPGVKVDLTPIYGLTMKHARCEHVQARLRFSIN
Sequence of Muscarinic acetylcholine receptor M1 (Rattus norvegicus) (P08482 whole entry, looked up): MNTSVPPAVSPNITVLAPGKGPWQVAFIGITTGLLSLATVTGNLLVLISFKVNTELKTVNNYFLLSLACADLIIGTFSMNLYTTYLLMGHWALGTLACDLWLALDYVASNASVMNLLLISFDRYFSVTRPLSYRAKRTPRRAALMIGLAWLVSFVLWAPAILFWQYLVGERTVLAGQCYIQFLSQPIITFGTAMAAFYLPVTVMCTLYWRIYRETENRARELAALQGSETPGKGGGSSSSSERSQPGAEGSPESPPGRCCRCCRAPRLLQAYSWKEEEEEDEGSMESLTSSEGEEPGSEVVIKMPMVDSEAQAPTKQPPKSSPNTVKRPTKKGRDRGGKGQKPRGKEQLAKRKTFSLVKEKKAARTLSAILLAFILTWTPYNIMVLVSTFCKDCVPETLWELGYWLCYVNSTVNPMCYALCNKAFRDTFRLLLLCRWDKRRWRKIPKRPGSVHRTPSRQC
Sequence of Alpha-galactosidase A (Homo sapiens) (P06280 whole entry, looked up): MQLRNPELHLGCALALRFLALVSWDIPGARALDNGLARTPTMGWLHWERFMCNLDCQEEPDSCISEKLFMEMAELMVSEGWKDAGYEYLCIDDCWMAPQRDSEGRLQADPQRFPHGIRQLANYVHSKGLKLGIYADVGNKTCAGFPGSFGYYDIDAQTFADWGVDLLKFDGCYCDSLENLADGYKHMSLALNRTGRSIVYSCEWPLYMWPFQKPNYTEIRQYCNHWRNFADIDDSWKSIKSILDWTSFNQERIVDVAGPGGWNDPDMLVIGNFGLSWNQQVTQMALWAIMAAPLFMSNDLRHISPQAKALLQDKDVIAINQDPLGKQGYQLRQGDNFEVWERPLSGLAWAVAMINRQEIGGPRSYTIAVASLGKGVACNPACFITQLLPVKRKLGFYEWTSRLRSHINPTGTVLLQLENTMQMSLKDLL

`C[C@@H]1CC[C@@H]2N(C1)C[C@H]1[C@@](O)([C@H](O)C[C@]3(O)[C@H]4CC[C@H]5[C@]6(O)O[C@]4(C[C@]13O)[C@@]5(C)CC[C@@H]6O)[C@@]2(C)O`: the activity change, negative = inhibition was 0.655% in experiment [1], 4.97% in [3] and 4.3% [at 11.4 µM] in experiment [7]. The Potency result in experiment [2] is “inactive”. Moreover, the activity, negative = inhibition in experiment [4] is -1.33%. Moreover, the Potency is greater than 46 µM in experiment [5] and greater than 9.22 µM in experiment [6]. The outcome in [8] was inactive.

Consider `N[C@H](Cn1ccc(=O)[nH]c1=O)C(=O)O`, for which the figures for the activity change, negative = inhibition in experiment [1] and in experiment [3] were -6.11% [at 38 µM] and -2.89% [at 38 µM], respectively. In addition, the Potency entry in [2] and in experiment [12] was “inactive” in each case. Moreover, the activity, negative = inhibition in [4] was 4.92% [at 38 µM]. In addition, the Potency was greater than 46 µM in experiment [5], greater than 46 µM in experiment [6] and 3.98 µM (active) in [10]. The compound was classed as inactive in [8], in experiment [9], in [11], in experiment [13], in experiment [14] and in experiment [15]. In addition, the compound was classed as inactive in [16] and in [17].

Regarding `NC(=O)CN1C[C@@H](O)CC1=O`, the activity change, negative = inhibition in experiment [1] is 2.98% [at 38 µM]; in [3], 17.8% [at 38 µM]. In addition, the Potency result in [2], in experiment [7] and in [18] was “inactive” each time. In addition, the activity, negative = inhibition in experiment [4] was -8.38% [at 38 µM]. The Potency in experiment [5] and in experiment [6] was greater than 46 µM each time. Moreover, the result in [8], in experiment [9], in experiment [11], in [13], in experiment [14] and in [15] was inactive. The result in experiment [16] and in experiment [17] was inactive.

On to `O=C(O)[C@H]1[C@H](C(=O)O)[C@H]2CC[C@@H]1O2`, for which the values for the activity change, negative = inhibition in experiment [1] and in [3] were -9.16% [at 38 µM] and -8.52% [at 38 µM], respectively. Also, the Potency entry in experiment [2], in experiment [7], in experiment [12] and in experiment [18] was “inactive” throughout. Further, the activity, negative = inhibition in experiment [4] was -14.7% [at 38 µM]. Also, the Potency in experiment [5] and in experiment [6] was greater than 46 µM each time. The call in [8], in experiment [9], in experiment [13], in experiment [14], in experiment [15] and in experiment [16] was inactive. Also, in experiment [17], the outcome was inactive.

Take `CCN(CC)c1ncnc2c1ncn2[C@@H]1O[C@@H](COP(=O)(O)OP(=O)(O)C(Br)(Br)P(=O)(O)O)[C@H](O)[C@@H]1O`: the values for the activity change, negative = inhibition in experiment [1] and in [3] were 6.32% [at 38 µM] and 8.54% [at 38 µM], respectively. The Potency entry in experiment [2], in [7], in experiment [12] and in experiment [18] was “inactive” in each case. The activity, negative = inhibition in experiment [4] was -1.38% [at 38 µM]. In addition, the Potency in [5] and in experiment [6] was greater than 46 µM throughout. The outcome in experiment [8], in experiment [9], in experiment [11], in experiment [13], in [14] and in experiment [15] was inactive. The compound was classed as inactive in experiment [16] and in experiment [17].
